Results taken from paper PMC4552634, “A New Set of Chemical Starting Points with Plasmodium falciparum Transmission-Blocking Potential for Antimalarial Drug Discovery” (PLoS ONE, 2015).
About 3,200 (25%) of roughly 13,000 compounds showed an effect of 50% or more. The list shows a part of the results.

The molecules below were run on P. falciparum stage V gametocytes. Conditions: 48 h, 5 µM; inhibitor.
Design: BacTiter-Glo ATP luminescence viability of purified stage V gametocytes in 384-well plates, per cent inhibition versus DMSO

SMILES | % Inhibition [%]
O=C(CNc1ccc(Cl)c(S(=O)(=O)N2CCCC2)c1)Nc1ccc(Br)cc1F [TCMDC-125102] | 24.63
CC(=O)Nc1cccc(/C=C/C(=O)N2CCC(N3CCCCC3)CC2)c1 [TCMDC-141128] | 9.67
CCCC1N=C(N)N=C(N)N1c1ccccc1 (stereo not drawn) [TCMDC-131293] | -19.04
CC(Oc1ccc(C(=O)c2ccc(F)cc2)cc1)C(=O)N1CCc2ccccc21 (stereo not drawn) [TCMDC-123555] | 10.82
COc1cc(OC)cc(C(=O)Nc2cccc(-c3cn4ccc(C)cc4n3)c2)c1 [TCMDC-124622] | 4
COc1ccc(OCCCN2CCN(CC(c3ccc(F)cc3)N3CCN(C(C)C)CC3)CC2)c2ccccc12 (stereo not shown) [TCMDC-135639] | 74.93
O=C(NCC1CCC(C(=O)NCc2cccc(C(F)(F)F)c2)CC1)c1ccc(O)c(-c2ccc(Cl)c(Cl)c2)c1 (stereo not drawn) [TCMDC-140886] | 8.372
COc1ccc(CNCc2ccccc2)cc1-c1cccc(S(=O)(=O)NCCN2CCCC2)c1 [TCMDC-132268] | 57.83
Cc1ccc(N2CCN(CCCCNC(=O)c3ccc(NC(=O)c4ccc(Cl)cc4)cc3)CC2)c(C)c1 [TCMDC-138507] | 8.523
CCOc1ccc(OCCCON2C(N)=NC(N)=NC2(C)C)cc1 [TCMDC-131735] | -0.1444
CCCCNc1ccc(C(=O)NC2CCN(C[C@H](O)c3ccnc4ccc(OC)cc34)CC2)cc1 [TCMDC-141038] | -7.518
COc1ccc2nccc([C@@H](O)CN3CCC(NCc4ccc5c(n4)NCCC5)CC3)c2c1 [TCMDC-141460] | 44.65
COc1ccc(CNCc2cccc(-c3csc(-c4nc5ccccc5[nH]4)c3)c2)cc1 [TCMDC-132734] | -55.02
CN(C)CCNc1ncnc2c1[nH]c1ccc(Br)cc12 [TCMDC-124584] | 3.603
COc1ccc2nc(-c3cc(-c4ccc(NC(C)=O)cc4)cnc3N)[nH]c2c1 [TCMDC-135365] | -4.081
CC1(C)NC(N)=NC(=N)N1OCCSCCON1C(=N)N=C(N)NC1(C)C [TCMDC-131648] | 6.143
Cc1ccc(O)cc1Nc1ccnc2cc(-c3csc(CN(C)CCN(C)C)n3)ccc12 [TCMDC-138458] | 49.52
CCCN(Cc1ccc(C)cc1)Cc1cc(=O)c2cc(Cl)ccc2[nH]1 [TCMDC-124741] | 52.71
Cc1noc(C)c1-c1ccc2c(Nc3ccccc3C(C)(C)C)c(C(=O)NCc3ccc(OC(C)C)cc3)cnc2c1.Cl [TCMDC-136370] | -53.99
CC(=O)N(C)C1CCN(Cc2cccc(-c3ccc(-c4nc5cc(F)ccc5[nH]4)cc3)c2)C1.O=C(O)C(F)(F)F (stereo not drawn) [TCMDC-133894] | 26.71
CC(C)(C)c1ccc(CN2CCC(CNC(=O)c3cc(-c4ccccc4F)cs3)C2)cc1 (stereo not shown) [TCMDC-134443] | 104.8
O=C(Nc1ccc(Oc2cccnc2)cc1)C1CCN(Cc2cc(Cl)ccc2O)CC1 [TCMDC-124640] | -32.1
COc1ccc2nccc([C@@H](O)CN3CCC(NCc4cc5oc(=O)[nH]c5cc4Cl)CC3)c2c1 [TCMDC-141121] | -3.584
CCNc1cc(C(=O)N[C@@H](Cc2ccccc2)[C@H](O)CNC23CCC(CC2)C3)cc(N2CCCCS2(=O)=O)c1 [TCMDC-135371] | 58.44
CN1CCN(c2ccc(-c3cccc(NC(=O)c4cccc(Cl)c4)c3)nn2)CC1 [TCMDC-125348] | 20.42
Cc1ccc2nc(-c3cc(-c4cccc(CCN5CCOCC5)c4)cnc3N)[nH]c2c1 [TCMDC-133136] | -33.78

SMILES | % Inhibition [%]
O=C(Nc1ccc(Cn2ncc(N3CCCNCC3)c(Cl)c2=O)cc1)Nc1ccc(OCc2ccccc2)cc1 [TCMDC-133319] | 26.32
NCCc1cccc(-c2cnc3[nH]cc(-c4ccc(C(=O)O)cc4)c3c2)c1.O=C(O)C(F)(F)F [TCMDC-136363] | -2.826
Cc1cccc(C)c1OC(=O)C(C)C(O)C1(Sc2ccccc2)CCN(C)CC1 (stereo not shown) [TCMDC-132104] | 17.64
CN1CCC(Oc2ccc(CN3CC[C@H](NC(=O)c4ccc(Cl)c(F)c4)C3)c3ccccc23)C1 (stereo partly drawn) [TCMDC-135274] | 60.57
c1ccc2ncc(CNCCCCCCCCNCc3cnc4ccccc4c3)cc2c1 [TCMDC-137744] | 97.27
CCN(CC)CCCC(C)Nc1c2ccccc2nc2ccc3ccccc3c12 (stereo not shown) [TCMDC-137518] | 45.6
CO[C@H](C)[C@H](NC(=O)[C@H](CC(C)C)[C@H](CCC(F)(F)F)N(O)C=O)C(=O)Nc1nccs1 [TCMDC-138190] | 15.4
CCCN(Cc1nnc(-c2cccs2)o1)C(=O)C1COc2ccccc2O1 (stereo not drawn) [TCMDC-125333] | 18.28
COc1ccc(Cl)cc1NC(=O)Nc1ccnc2ccccc12 [TCMDC-139457] | 13.69
CCOc1cccc(C(=O)Nc2cccc(CN3CCCN(Cc4cccc(O)c4)CC3)c2)c1 [TCMDC-141861] | -4.748
Cc1ccc(CN2CCC(Oc3cccc(NC(=O)c4ccc(C(F)(F)F)cc4)c3)CC2)cc1 [TCMDC-133736] | -34.39
COc1cccc(C(=O)NCCOc2ccccc2)c1Oc1ccccc1 [TCMDC-141238] | 4.712
CNCc1cccc2[nH]c(-c3csc(Cc4cc(Cl)ccc4OCC(C)C)n3)nc12 [TCMDC-132172] | 92.59
O=C(NC1CCC1)C1CCN(C(c2ccc(Cl)cc2)c2ccc(Cl)cc2)CC1 [TCMDC-135520] | 57.43
Cc1cccc2nc(-c3cccc(-c4cccc(CNCc5cccc(N)c5)c4)c3)[nH]c12.O=C(O)C(F)(F)F [TCMDC-132928] | 56.62
CCc1cccc(-n2c(=O)c3cccnc3n2CC(=O)NCc2ccccc2Cl)c1 [TCMDC-125159] | 19.11
COc1ccc(C2SCC(=O)N2CCc2ccc(OC)c(OC)c2)cc1 (stereo not drawn) [TCMDC-125738] | 0.3725
CN1CCC(NCc2ccc(-c3cccc(-c4nc5ccccc5[nH]4)c3)cc2)CC1 [TCMDC-132551] | 85.21
Cc1nnc2c(NC(=O)NC3CCCC3)cc3cc(-c4ccc(CN5CCCCC5)cc4)ccc3n12 [TCMDC-136711] | 3.866
O=C(CCC(=O)c1ccc2c3c(cccc13)CC2)NC1CCC(CN2CCC(c3c[nH]c4ccccc34)CC2)CC1 (stereo not drawn) [TCMDC-139897] | 7.494
O=C(Nc1cccc(-c2nc3ccccc3[nH]2)c1)c1ccc(-c2cccc([N+](=O)[O-])c2)o1 [TCMDC-125228] | 18.9
CN(C)Cc1cccc(-c2ccc(Nc3nccc(NCC(O)c4ccccc4)n3)cc2)c1 (stereo not shown) [TCMDC-136470] | 73.29
COc1ccc(CN2CCN(C(=O)c3cccs3)CC2)c(O)c1 [TCMDC-139298] | 16.42
C1=CN(Cc2ccccc2)C=CC1=C1C=Nc2ccccc21 [TCMDC-138319] | 1.652
O=C(NCc1cccc(C(F)(F)F)c1)c1ccc(-c2nc3cc(F)c(F)cc3[nH]2)cc1 [TCMDC-140461] | 13.57
COc1cc(OCCCN(C)Cc2ccc(OC)c(OC)c2)ccc1NC(=O)c1cccc2c(=O)c3cccc(F)c3[nH]c12 [TCMDC-131853] | 16.5

SMILES | % Inhibition [%]
O=C(Nc1cccc(-c2ccc(-c3nc4ccc(F)cc4[nH]3)cc2)c1)Nc1ccc(F)c(F)c1F [TCMDC-133231] | -4.749
CC(C)C[C@H](NC(=O)c1ccc(OCCN2CCOCC2)cc1)C(=O)N[C@H](/C=N/N1CCNC1=O)CCc1ccccc1 [TCMDC-136156] | 19.17
CC(CCON1C(N)=NC(N)=NC1(C)C)c1ccc(Cl)cc1 (stereo not drawn) [TCMDC-131721] | 15.12
CCCN(CCC)CCCCC(C)Nc1c2ccc(Cl)cc2nc2ccc(OC)cc12 (stereo not shown) [TCMDC-137515] | 50.13
O=C(Nc1ccc(Cn2ncc(N3CCCNCC3)c(Cl)c2=O)cc1)Nc1cccc(C(F)(F)F)c1 [TCMDC-141925] | -42.22
COc1ccc(CNCc2ccc(-c3cccc(-c4nc5cccc(C)c5[nH]4)c3)cc2)cc1.O=C(O)C(F)(F)F [TCMDC-132729] | 40.55
O=C(/C=C/c1ccc(Cl)c(Cl)c1)NCCCCCCN1CCCN(C(=O)Nc2ccc(Cl)c(C(F)(F)F)c2)CC1 [TCMDC-135935] | 84.32
O=C(C=Cc1ccc(Cl)c(Cl)c1)NCCCCCN1CCC(CCCNC(=O)/C=C/c2ccccc2)CC1 [TCMDC-139571] | -9.203
CCC(C)CC(=O)Nc1ccc(OC)c(S(=O)(=O)N[C@@H]2CCN(C#N)C2)c1 (stereo partly shown) [TCMDC-134061] | 14.31
O=C(Nc1cc(Cl)cc(Cl)c1)c1cc(Cl)c(=O)n(Cc2cccc(Cl)c2)c1 [TCMDC-123809] | -55.71
COc1cc(C=CC(=O)N2CCC(CN3CCC(c4c[nH]c5ccccc45)CC3)CC2)ccc1O [TCMDC-139913] | -95.05
CC(Oc1ccc(Cl)cc1Cl)c1nc(-c2ccc(NC(=O)c3ccco3)cc2)no1 (stereo not shown) [TCMDC-124355] | -1.611
CCn1c(-c2nonc2N)nc2cnc(Oc3cccc(NC(=O)c4ccc(OCCCN5CCCCC5)cc4)c3)cc21 [TCMDC-135764] | -4.348
COc1ccc(CNCc2ccc(F)cc2)cc1-c1ccc(S(=O)(=O)NCCN2CCCC2)s1 [TCMDC-132297] | 108.7
CCCC(C)Nc1nc(C)cc(N[C@@H](CC(C)C)C(=O)NCCOc2ccccc2)n1 (stereo partly shown) [TCMDC-134898] | -16.46
CC(C)n1ncc2c(C(=O)N3CCCC4CCCCC43)cc(C3CC3)nc21 (stereo not shown) [TCMDC-125305] | -1.205
COc1ccc(Cl)cc1N1CCN(CCCNC(=O)c2ccc(-c3nc4ccc(C(F)(F)F)cc4[nH]3)c(C)c2)CC1 [TCMDC-140121] | -20.72
COc1ccc(/C=C/C(=O)N2CCc3cc4nccc(N5CCN6CCC[C@H]6C5)c4cc32)cc1 [TCMDC-140046] | -29.41
COc1ccc(CCC(C)N2CC(N)C(c3cn(C)c4cnccc34)C2)cc1 (stereo not drawn) [TCMDC-124826] | 30.72
c1ccc2c(C3CCN(CCCCOc4ccc5c(c4)CCN(CC4CC4)CC5)CC3)c[nH]c2c1 [TCMDC-136244] | 103.6
CC(=O)Nc1ncc(C(=O)Nc2ccc(-c3cccc(-c4nc5ccc(C(F)(F)F)cc5[nH]4)c3)cc2)s1 [TCMDC-136919] | -27.65
CC(C)C[C@H](NC(=O)c1ccc(OCCN2CCOCC2)cc1)C(=O)NC(/C=N/N1CCCC1=O)C(C)C (stereo partly drawn) [TCMDC-136276] | 20.05
Nc1ccc(-c2nc3ccc(Oc4ccc5nc(-c6ccc(N)cc6)[nH]c5c4)cc3[nH]2)cc1 [TCMDC-125791] | -25
Clc1ccc(OCCC2CCN(CCCCCCCN3CCC(CCOc4ccc(Cl)c(Cl)c4)CC3)CC2)cc1Cl [TCMDC-138967] | 119.8
